# Compound activity as filed in PubChem BioAssay.
# Sfp PPTase inh – inhibitors of Bacillus subtilis Sfp phosphopantetheinyl transferase. Q9F4F7. Potency, µM, for the others: largest response in the series, negative = inhibition, usual class: inhibitors. 3.5% of 310,000 active. AID 1490. Biochemical Sfp PPTase activity, qHTS;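 also: the enzyme is Sfp with the accession as filed and its product quenches rhodamine fluorescence; 0% = enzyme reaction without inhibitor and -100% = no enzyme wells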
#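 Buffer: 50 mM Hepes-Na pH 7.6, 10 mM MgCl2, 0.01% Nonidet P-40, 0.01% BSA. Enzyme 15 nM, pre-exposed to compound 15 min; substrates then added and fluorescence change tracked over 30 min.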
# PLK1 PBD block – PLK1 (human) polo-box domain binding inhibition; 2.8% of 360,000 active; Plk1 PBD binding of FITC phosphopeptide, fluorescence polarization; P53350; Potency, µM, without a hit: max response, negative = inhibition, actives largely listed as inhibitors; AID 720504; also: series mostly up to about 57 µM; % is scaled to controls: 0 for no effect and ±100 for the full control effect; nearly all actives have a fitted effect of over 65% in size
# Target sequence (P53350 whole entry, looked up, the tested form may be a part): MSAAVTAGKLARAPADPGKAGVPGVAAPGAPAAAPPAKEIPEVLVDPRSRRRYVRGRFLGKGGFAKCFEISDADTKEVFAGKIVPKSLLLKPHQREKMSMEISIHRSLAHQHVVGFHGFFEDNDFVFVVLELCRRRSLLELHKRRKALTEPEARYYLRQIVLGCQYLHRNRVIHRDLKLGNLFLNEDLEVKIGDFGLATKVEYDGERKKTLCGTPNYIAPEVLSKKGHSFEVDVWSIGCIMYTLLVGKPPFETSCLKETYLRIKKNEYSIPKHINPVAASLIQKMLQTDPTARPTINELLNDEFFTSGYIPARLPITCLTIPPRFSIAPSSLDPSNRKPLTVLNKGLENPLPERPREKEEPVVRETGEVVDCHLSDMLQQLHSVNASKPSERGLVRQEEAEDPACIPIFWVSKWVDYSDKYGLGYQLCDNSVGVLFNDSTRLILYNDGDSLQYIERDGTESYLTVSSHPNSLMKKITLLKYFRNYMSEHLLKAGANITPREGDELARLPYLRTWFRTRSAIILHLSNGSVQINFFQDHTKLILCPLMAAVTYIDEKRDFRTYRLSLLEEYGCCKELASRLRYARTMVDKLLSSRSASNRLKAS
# G9a block – G9a (human) methyltransferase inhibition; Q96KQ7; G9a H3K9 monomethylation, AlphaScreen, 2 h; Potency, µM (highest dose often 102 µM), for inactives: top-dose activity, negative = inhibition, most hits filed as inhibitors; 8.8% of 350,000 active; AID 504332; also: % is scaled to controls: 0 for no effect and ±100 for the full control effect; nearly all actives have a fitted effect of over 75% in size
#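 AlphaScreen read-out: biotin-H3K9 peptide (500 nM) methylation by 20 nM enzyme with 20 uM SAM, 2 h at room temperature after 15 min compound preincubation; anti-monomethyl H3K9 antibody plus donor/acceptor beads, 10 min dark.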
# HP1b binding inh – blocks HP1-beta chromodomain binding to methylated histone tails; P83916; AlphaScreen HP1-beta / biotin-H3K9me3 peptide binding; Potency, µM (highest dose often 114 µM), inactives show at the highest dose activity change, negative = inhibition, hits mostly inhibitors; 0.56% of 390,000 active; also: nearly all actives have a fitted effect of over 70% in size
#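 AlphaScreen: HP1-beta (50 nM) preformed 30 min with biotin-H3(1-18)K9me3 peptide (50 nM) in PBS pH 7.4, 0.01% Tween-20. Compound added for 30 min at RT, then streptavidin donor/nickel chelate acceptor beads (10 ug/mL) for 30 min.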
# JMJD2A Tudor inh – inhibitors of human JMJD2A Tudor domain; Potency, µM (series often up to 114 µM), for the others: at the highest dose activity change, negative = inhibition, most hits filed as inhibitors; AlphaScreen JMJD2A-Tudor / H3K4me3 peptide binding; 4.4% of 390,000 active; O75164; also: % is scaled to controls: 0 for no effect and ±100 for the full control effect; nearly all actives have a fitted effect of over 50% in size
# BAZ2B inh – BAZ2B (human) inhibition; Potency, µM (series often up to 114 µM), for inactives: at the highest dose activity change, negative = inhibition, actives largely listed as inhibitors; AID 504333; Q9UIF8; 4.4% of 360,000 active; AlphaScreen BAZ2B-H3K14Ac peptide displacement; also: % is scaled to controls: 0 for no effect and ±100 for the full control effect; nearly all actives have a fitted effect of over 60% in size
#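 Inhibition is scored as reduced AlphaScreen emission. The BAZ2B/b-H3(5-23)K14Ac complex (50 nM each) in PBS pH 7.4, 0.01% Tween-20 meets compound (up to 110 uM) for 30 min at RT before bead addition.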
# An asterisk follows results filed as active; ? = inconclusive; . = no result given; [ ] = remark or other dose. A selection: hits, their analogues and other compounds. The true share with any hit is near 12%. Calls follow the shape of the dose curve; as a rule, active = well fitted curve in the direction sought with a large enough effect; inconclusive = small, poorly fitted or top-dose-only effect, or another doubt; inactive = no such curve, though single readings can be large; an effect the other way counts as inactive or inconclusive. Potency is read from the fitted curve at half-maximal effect.
SMILES,Sfp PPTase inh,PLK1 PBD block,G9a block,HP1b binding inh,JMJD2A Tudor inh,BAZ2B inh
O=C1/C(=C/C=C/c2ccco2)SC(=S)N1NS(=O)(=O)c1ccccc1,13µM*,11µM*,3.2µM*,10µM*,3.5µM*,7.1µM*
CCC(OC(=O)c1cccs1)C(=O)NCc1ccc2c(c1)OCO2 (stereo not given),5%,-1%,14%[12.7 µM],11%,100µM*,-5%
COc1cc(/C=N/N2CCN(Cc3ccccc3)CC2)cc(OC)c1OC,.,1%,.,.,.,.
CC(=O)c1ccc(S(=O)(=O)Nc2c(C)nn(C)c2C)cc1,.,-9%,45µM*,-2%,-14%,-9%
Cc1nnc(SCC(=O)Nc2ccc3[nH]c(=O)[nH]c3c2)s1,.,1%,?,31%,-13%,-5%
O=[N+]([O-])c1ccccc1CNC1CCCc2ccccc21 (stereo not given),-20%,-17%,?,?,28µM*,56µM*
Cc1ccccc1NC(=O)c1nc2nccc(C)n2n1,-1%,.,5%,.,.,-2%
COc1nc(=O)n(C2CCCO2)cc1C (stereo not given),.,-8%,.,33%,-11%,.
CNCCCOc1cccc(OC(C)C)c1,-16%,-2%,13µM*,?,1.6µM*,50µM*
Cc1ccc(-c2cn(-c3cccc(Cl)c3)c(S(=O)(=O)CC(=O)Nc3ccccc3F)n2)cc1,.,.,?,-5%,?,?
CCNC(=O)C1(C)CCN(Cc2cccc(Oc3ccccc3)c2)C1 (stereo not given),.,-10%,.,.,.,.
COc1ccc(-c2cc(OC(=O)c3ccc(Cl)cc3)c3c(C)oc(C)c3c(=O)c2)cc1,.,.,?,0%,?,40µM*
COc1ccc(C(=O)Nc2ccc(Cn3ccnc3)cc2)cc1OC,8%,-3%,1%,37%,-8%,-37%
O=C1NC(=O)N(Cc2ccccc2F)C1=O,?,-24%,22µM*,12%,-14%,-37%
CC1CCCCC1NC(=S)NC(=O)c1sc2ccccc2c1Cl (stereo not given),32µM*,-15%,.,-6%,-5%,3%
Cc1ccc(S(=O)(=O)c2c(O)c3ccc(C(=O)O)cc3[nH]c2=O)cc1,17%,1%,?,40%,0%,-3%
Cc1cccc(C(=O)Oc2c(Br)cc(Br)cc2/C=N/NC(=O)c2ccncc2)c1,10%,30µM*,23%,-6%,-21%[57.1 µM],-9%
Cc1cc(C(=O)Nc2ccncc2)c2ccccc2n1,3%,-4%,.,37%,-9%,?
O=C(CCCN1C(=O)/C(=C\c2ccccc2)SC1=S)N1CCOCC1,.,-18%,.,?,?,.
O=C(C=Cc1ccccc1)c1cccs1,.,-16%,.,63%,4%,.
CC(C)CCNC(=O)C1(O)c2ccccc2NC(=O)N1c1ccc(Cl)cc1 (stereo not given),17%,-5%,16%[0.501 µM],3%,-6%,-1%
O=C(Nc1cccc(S(=O)(=O)Nc2ccccc2F)c1)c1ccc2ccccc2n1,8.9µM*,1.9µM*,2.8µM*,?,25µM*,?
COCCNC(=O)Cn1nc(-c2ccccc2C)ccc1=O,17%,-9%,10%[0.501 µM],22%,-12%,6%
Cc1ccc2nsnc2c1NC(=O)c1cncc(Br)c1,-21%,0%,56µM*,22%,-13%,4%
C=CCNc1ncnc2c1ncn2[C@H]1CN(CCN2CCOCC2)C[C@@H](CO)O1,.,1%,.,.,.,.
SMILES,Sfp PPTase inh,PLK1 PBD block,G9a block,HP1b binding inh,JMJD2A Tudor inh,BAZ2B inh
COc1ccccc1NC(=O)C1=C(C)NC2=C(C(=O)CC(c3ccc(OC)c(OC)c3)C2)C1c1coc2ccccc2c1=O (stereo not given),6%,2%,45µM*,24%,3%,-34%
COc1ccc2c(c1)c(=O)oc1c(C)c(OC(C)C(=O)N[C@@H](Cc3c[nH]c4ccc(O)cc34)C(=O)O)ccc12 (stereo not given in full),0%,-7%,.,6%,?,50µM*
CCCC[C@@H](C=O)NC(=O)[C@H](CC(C)C)NC(=O)[C@H](CC(C)C)NC(C)=O,19%,.,33%[59 µM],.,.,.
CNC(=O)C1CCC(Cn2c(=O)c3sccc3n(CC(=O)Nc3ccc(C)cc3C)c2=O)CC1 (stereo not given),.,.,9%[59 µM],28%,-10%,-8%
NC(=O)C1CCN(C2=C(NS(=O)(=O)c3ccc(Br)cc3)C(=O)c3ccccc3C2=O)CC1,-8%,-12%,.,?,79µM*,40µM*
Cc1ccc([N+](=O)[O-])c(C)[n+]1C,-25%,-4%,3.5µM*,?,14µM*,?
Cc1ccc(S(=O)(=O)N(C)C[C@H]2OCCCC[C@H](C)Oc3ccc(NC(=O)Nc4cccc5ccccc45)cc3C(=O)N([C@@H](C)CO)C[C@H]2C)cc1,.,-2%,.,.,.,.
CCc1ccc(C(=O)NNC(=O)c2cccc(S(=O)(=O)N3CCN(C)CC3)c2)cc1,.,-10%,56µM*,6%,-19%,12%
Cc1cc(C)n(-c2ccc(NC(=O)C3CCCCN3Cc3cccc4c3OCO4)cc2)n1 (stereo not given),3%,3%,-13%,19%,-25%,-29%
COc1cc(C(=S)N2CCN(C(c3ccccc3)c3ccccc3)CC2)cc(OC)c1O,16µM*,13µM*,7.9µM*,?,56µM*,40µM*
Cc1cc(C)n2c(Nc3ccc4c(c3)OCCO4)c(-c3ccco3)nc2n1,-17%,.,50µM*,.,.,?
Cc1nc2cc(-c3ccccc3)nn2c(C)c1CCC(=O)N1CCN(c2ccc(F)cc2)CC1,.,.,-11%[59 µM],5%,-28%,-32%
COC(=O)c1ccc(C(NC(=O)OCc2ccccc2)/C(I)=C/[C@@H](C)C(=O)NCC2CC2)cc1 (stereo not given in full),40%,.,.,.,.,.
COc1ccc(-n2c(O)c(/C=N/NS(=O)(=O)c3ccc(C)c([N+](=O)[O-])c3)c3ccccc3c2=O)cc1OC,12%,22%,1%[12.7 µM],?,40µM*,50µM*
CCCCn1c(N)c(N(Cc2ccccc2OC)C(=O)c2cc(=O)[nH]c3ccccc23)c(=O)[nH]c1=O,.,-1%,35µM*,6%,-12%,34%
O=C(O)c1ccccc1CSc1nc2ccccc2[nH]1,6%,-21%,50µM*,-10%,-17%,-16%
CC(=O)n1c2ccccc2c2nc3ccccc3nc21,13%,-3%,33%[0.501 µM],35%,0%,37%
Brc1cccc(-c2nnc3sc(CNCc4ccco4)cn23)c1,8%,-15%,45µM*,21%,-29%,-21%
NS(=O)(=O)c1ccc(NCc2c(F)cccc2Cl)cc1,3%,2%,0%,24%,-11%,-7%
COc1ccc(NC(=O)N2c3ccc(OC)cc3C(C)=CC2(C)C)cc1,20µM*,-12%,50µM*,-22%,56µM*,45µM*
